# Results reported in PubChem BioAssay AID430 (Sanford-Burnham Center for Chemical Genomics, 2006).
# Screen size: about 63,000 compounds; about 1,100 (1.7%) were called active. No stated cut-off is given here; in the data, active means cytotoxicity above about 50%; inactive means the rest. The list comes from a sample in which actives are over-represented; it also holds similar structures and randomly drawn compounds. Results with a measured potency or affinity are listed apart.
# Assay: HPDE-C7 pancreatic duct cell viability loss – fluorescence, HTS (AID 430);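 further: cells exposed to compound for 48 hours before viability readout; 0% = vehicle and 100% = reference cytotoxic drug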
# Conditions: HPDE-C7 pancreatic duct cells viability, at 10 µM, stronger effect = higher value
row,Compound,cytotoxicity
1,COC(=O)c1ccc(Oc2nc(C)cc(Oc3ccccc3)n2)cc1,-4.8% (inactive)
2,CC1CCCCN1C(=O)c1cnn2c(C(F)(F)F)cc(-c3ccco3)nc12 (stereo not drawn),-7.7% (inactive)
3,N#Cc1c2c(c(=S)n(-c3ccccc3)c1N)CCCC2,1.6% (inactive)
4,CCc1nnc(NC(=O)CSc2nc3c(cc2C#N)CCC3)s1,30.8% (inactive)
5,O=C(c1cc(F)c(F)cc1Cl)N1CCCCC1,-3% (inactive)
6,Oc1ccc(Nc2nc(-c3ccc(O)cc3)cs2)cc1,78.4% (active)
7,COc1ccc(-c2nsc3c(N4CCN(S(=O)(=O)c5ccccc5)CC4)ncnc23)cc1,55.2% (active)
8,Nc1nonc1-c1nc2ccccc2n1Cc1ccccc1,-38.3% (inactive)
9,CCCC(=O)Nc1nc2ccc3nc(C)sc3c2s1,9.8% (inactive)
10,O=S(=O)(c1ccc(F)c(Cl)c1)N1CCCC1,11.7% (inactive)
11,Cc1cc(NC(=O)COC(=O)CSCc2ccc(Cl)c(Cl)c2)no1,-5.6% (inactive)
12,COc1ccc(C(=O)NCCn2cc(SCC(=O)Nc3cc(C)on3)c3ccccc32)cc1OC,-41% (inactive)
13,CCc1ccc2c(COC(=O)c3n[nH]c4ccccc34)cc(=O)oc2c1,8% (inactive)
14,Cc1ccc2c(c1)c1c3n2CCN(C(=O)C2CC2)C3CCC1 (stereo not drawn),-6.9% (inactive)
15,Cc1nn(C)c(C)c1S(=O)(=O)N1CCCC(C(=O)NCC2COc3ccccc3O2)C1 (stereo not drawn),-4% (inactive)
16,O=C(C1CCN(Cc2ccc(F)cc2)CC1)N(CCO)Cc1ccccc1,2.8% (inactive)
17,COCCCNC(=O)c1c(N)n(/N=C/c2ccccn2)c2nc3ccccc3nc12,22% (inactive)
18,Cc1c(C(=O)O)[nH]c2c1C(=O)CC(c1ccccc1)C2 (stereo not drawn),-12.1% (inactive)
19,CC(=O)Nc1ccc(S(=O)(=O)NCc2cn3c(C)csc3n2)cc1,10.5% (inactive)
20,CN(CCc1ccccn1)Cc1ccc(Cl)cc1Cl,3.3% (inactive)
21,COc1ccccc1S(=O)(=O)Cc1ccc(C(=O)N2CCN(c3ccccc3)CC2)o1,-24.2% (inactive)
22,O=C1Cc2ccccc2N1c1ccccc1,-6.3% (inactive)
23,CCNc1nc(CC)nc2c1oc1ccccc12,-12.6% (inactive)
24,CCOC(=O)C1=C(N2CCCCC2)c2cc3c(n2C1=O)CCCC3,10.1% (inactive)
25,O=C(CCN1CCc2ccccc2C1)Nc1cccc(F)c1,3.9% (inactive)

row,Compound,cytotoxicity
1,COC(=O)c1ccc2[nH]c(C)cc(=O)c2c1,-15.1% (inactive)
2,Cc1cc2c(c(=O)n1CCN(C)C)C(c1ccc(Cl)cc1)C(C#N)=C(N)O2 (stereo not drawn),-13.8% (inactive)
3,CNCCOCC(O)CSc1ccccc1 (stereo not drawn),1.2% (inactive)
4,CCNc1sc(C(=O)c2cccs2)c(N)c1C#N,-12.7% (inactive)
5,Cc1cc(C)c2c(CN3CCN(Cc4ccc5c(c4)OCO5)CC3)cc(=O)oc2c1C,44.1% (inactive)
6,COC(=O)Cc1ccc(NC(=O)c2ccc(Br)o2)cc1,-2.2% (inactive)
7,O=C(c1c(Cl)nc2sccn12)N1CCN(c2cccc(Cl)c2)CC1,75% (active)
8,CCOc1ccc(N(CC(=O)Nc2ccccc2C)S(=O)(=O)c2c(C)noc2C)cc1,65.3% (active)
9,CCCCOc1ccc(C(=O)N2CCCCCC2)cc1,-14.5% (inactive)
10,C=C(C)CSc1nnc(-c2ccccc2)n1N,-23.4% (inactive)
11,COc1ccc(C)cc1NC(=O)c1nnn(Cc2cc(C)ccc2C)c1N,7.5% (inactive)
12,OCCN1CCN(c2nc(-c3ccccc3)c3cc(Cl)ccc3n2)CC1,67.2% (active)
13,CCC(C)n1cnc2c(c1=O)c1nc3ccccc3nc1n2Cc1ccc2c(c1)OCO2 (stereo not drawn),26.8% (inactive)
14,Cn1c(OCc2cccnc2)nc2c1c(=O)n(Cc1ccc(Br)cc1)c(=O)n2C,50.4% (active)
15,Cc1ccccc1NC(=O)c1c(F)c(F)c(F)c(F)c1F,-10.5% (inactive)
16,CC(=O)OCC(=O)NCc1ccc2c(c1)OCO2,-32.4% (inactive)
17,O=C(COc1ccc(Cl)cc1Cl)NCCCn1ccnc1,-3.9% (inactive)
18,CC(=O)Nc1nc2ccc(Br)cc2s1,-11.8% (inactive)
19,CC(=O)Nc1ccc(S(=O)(=O)N2CCN(c3cc(C)ccc3C)CC2)cc1,7.6% (inactive)
20,Cc1ccccc1-n1c(N)cc(=O)[nH]c1=S,-2.2% (inactive)
21,COc1ccc(C2C(C(C)=O)=C(C)N=c3s/c(=C/c4ccc5c(c4)OCO5)c(=O)n32)cc1 (stereo not drawn),-4.1% (inactive)
22,O=C(Nc1cccnc1)c1ccc(COc2ccccc2Br)o1,23.7% (inactive)
23,O=C(c1cccc(F)c1)N1CCN(c2cccc(Cl)c2)CC1,36.5% (inactive)
24,COc1ccccc1Cn1c(=O)c2ccccc2n2c(SCC(=O)N3CCCCC3)nnc12,-4.5% (inactive)
25,Cc1cc(C(=O)Nc2sc3c(c2C#N)CCCC3)no1,-1.6% (inactive)

row,Compound,cytotoxicity
1,CC1(N2CCOCC2)CC2(O)C(=[N+]1[O-])CCc1nonc12 (stereo not drawn),12.8% (inactive)
2,COCCn1c(SCC(=O)OCc2ccccc2)nc2c1c(=O)[nH]c(=O)n2C,-3.3% (inactive)
3,Cc1cc(C(=O)N2CCN(c3cccc(Cl)c3)CC2)c(C)o1,53.3% (active)
4,CCOC(=O)c1cccc(NC(=O)CSc2nnc(-c3ccncc3)n2CCCOC)c1,-11.4% (inactive)
5,COc1cc(NC(=O)Nc2cccc(Cl)c2)c(OC)cc1NC(=O)CN1CCCCC1,83.1% (active)
6,COc1ccc(C2=CC(c3ccc(OC)c(OC)c3)n3nnnc3N2)c(OC)c1 (stereo not drawn),14.7% (inactive)
7,N=c1c(C(=O)NCc2ccccc2)cc2c(=O)n3ccccc3nc2n1Cc1ccco1,1.8% (inactive)
8,CCOC(=O)C(Cc1c[nH]c2ccccc12)NC(=O)CNC(C)=O (stereo not drawn),2.5% (inactive)
9,O=C(Cc1cn2ccsc2n1)Nc1nc2c(s1)CCCC2,6.8% (inactive)
10,O=S(=O)(c1ccccc1)c1nc(-c2ccccc2)oc1NCc1cccnc1,-3.2% (inactive)
11,Cc1nn(Cc2ccc(Cl)c(Cl)c2)c(C)c1NC(=O)c1cc(-c2ccc3c(c2)OCO3)on1,54.7% (active)
12,CSc1nc2ccc(S(=O)(=O)NC3CCCCC3)cc2s1,6.9% (inactive)
13,c1coc(-c2nnc(NC3=NCCC3)o2)c1,7.5% (inactive)
14,Cc1nc(NCc2ccco2)c(C#N)c2c1COC(C)(C)C2,-17.6% (inactive)
15,COCc1cc(=O)[nH]c(Nc2nc3ccccc3o2)n1,34.6% (inactive)
16,O=c1oc2ccc3ccccc3c2cc1-c1nnc(-c2ccccc2)o1,13.4% (inactive)
17,COC(=O)c1ccc(C)c(NS(=O)(=O)c2ccc(OC)cc2)c1,68% (active)
18,Oc1ccc(CNc2ccccc2)c2cccnc12,34.7% (inactive)
19,CCSc1nc(N)c2c3c(sc2n1)CN(C)CC3,-22% (inactive)
20,CCn1ncc(C2=NOC(C(=O)NCc3ccc(Cl)cc3)C2)c1C (stereo not drawn),65.1% (active)
21,COc1ccc(S(=O)(=O)N2CCN(c3cccc(C)c3C)CC2)cc1,2% (inactive)
22,CC(C)c1nc2oc3c(NCC4CCCO4)ncnc3c2c2c1CCC2 (stereo not drawn),114% (active)
23,CC(C)c1nc2oc3c(NCC4CCCO4)ncnc3c2c2c1COC(C)(C)C2 (stereo not drawn),-14.6% (inactive)
24,CCN(CC)S(=O)(=O)c1cccc(C(=O)Nc2nncs2)c1,-14.1% (inactive)
25,O=C(Oc1ccccc1C(=O)N1CCOCC1)c1ccc(Br)cc1,-14.1% (inactive)

row,Compound,cytotoxicity
1,CC(C)CCn1c(=O)c2ccccc2n2c(CN(C)Cc3ccccc3)nnc12,-12.8% (inactive)
2,CCSC1=C(C#N)C(c2cccs2)C(C(=O)OC)=C(C)N1 (stereo not drawn),13.4% (inactive)
3,O=C(CSc1nc2ccccc2c(=O)n1CCC(=O)N1CCCCC1)NCc1ccccc1,-24.2% (inactive)
4,CCSC(SCC)[C@H](O)[C@@H](O)[C@H](O)[C@H](O)CO,11.2% (inactive)
5,C=C(C)CSc1nc2ncccc2[nH]1,-0.6% (inactive)
6,CCc1nc(N2CCN(C(=O)c3ccccc3)CC2)c(C#N)c2c1COC(C)(C)C2,-1% (inactive)
7,O=c1oc(-c2cccs2)nc2sc3c(c12)CCC3,28.2% (inactive)
8,c1ccc(-n2c(-c3ccncc3)nnc2-c2ccco2)cc1,-33.8% (inactive)
9,CCc1ccc2c(COn3nnc4ccc(S(=O)(=O)N(C)C)cc43)cc(=O)oc2c1,59.1% (active)
10,COc1ccc(C(C(=O)OC(C)CN(C)C)c2ccccc2)cc1 (stereo not drawn),4.3% (inactive)
11,O=S(=O)(N1CCCCC1)N1CCN(S(=O)(=O)N2CCCCC2)CC1,0.2% (inactive)
12,O=C1C(c2ccncc2)=C(O)c2ccccc21,-1.4% (inactive)
13,Cc1csc2nc(CCNS(=O)(=O)c3ccc4c(c3)OCCO4)cn12,3.5% (inactive)
14,COc1ccc(C(=O)n2c(-c3ccco3)nc3ccccc32)cc1,66.4% (active)
15,N=c1c2c(n(Cc3ccc(F)cc3)c3c1CCC3)CCC2,29.3% (inactive)
16,COc1cccc(C=NCCNC(=O)c2nonc2N)c1O,9.3% (inactive)
17,CC1=CC(=C(C#N)c2nc3ccccc3s2)C=C(C)N1Cc1ccco1,10.5% (inactive)
18,CC1=C(C(=O)OC2CCCCC2)C(c2ccc(C)o2)C2=C(CCCC2=O)N1 (stereo not drawn),-7% (inactive)
19,COc1cccc(-c2cc(C(=O)N3CCCc4ccccc43)no2)c1,-19.5% (inactive)
20,O=C1C=C(O)CC(c2ccc(Cl)cc2)C1 (stereo not drawn),31.1% (inactive)
21,CCOC(=O)n1ccc(C(=O)Nc2ccccc2F)n1,-0.9% (inactive)
22,Clc1ccccc1Cn1nnc2c(Nc3ccccc3)ncnc21,-6.8% (inactive)
23,O=C(Cc1cccs1)Nc1ccc(NC(=O)c2ccco2)cc1,-14.5% (inactive)
